Data: PubChem BioAssay (NCI)
About 79,000 compounds went through this panel and 15% of them were active in at least one assay; those are over-represented in the sample as a whole. Activity calls are given as the source filed them. No stated cut-off is given here; in the data, active means growth inhibition above about 70%; inactive means the rest. Where a SMILES comes first, the peptide text is derived from it. [ ]: non-standard residue; d: D form. The star is where a group is joined. Cbz = O=C(OCc1ccccc1)*; Nva = CCC[CH](N)C(=O)O

Experiments:
[1] = NCI Yeast Anticancer Drug Screen. Data for the rad50 strain (AID 155);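 further: 0% = growth of vehicle-only cultures of the same strain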; conditions: S. cerevisiae rad50 strain growth inhibition; at 50.0 µM; hits give high values
Procedure, shortened: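 A DNA repair-deficient yeast mutant serves as the test organism; compound-induced growth inhibition is calculated against vehicle-treated cells.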

[2] = NCI Yeast Anticancer Drug Screen. Data for the mec2-1 strain (AID 157); conditions: S. cerevisiae mec2-1 strain, at 50.0 µM, hits give high values
Procedure, shortened: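 Vehicle-treated cultures served as reference for growth inhibition of compound-exposed mec2-1 yeast.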

[3] = NCI Yeast Anticancer Drug Screen. Data for the sgs1 mgt1 strain (AID 161);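 further: 0% = growth of cultures given vehicle only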; conditions: S. cerevisiae sgs1 mgt1 strain, at 50.0 µM, hits give high values
Procedure, shortened: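 Inhibition of yeast growth, normalised to vehicle-treated controls, is reported for a strain bearing genetic alterations in DNA damage repair.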

[4] = NCI Yeast Anticancer Drug Screen. Data for the cln2 rad14 strain (AID 165);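 further: 0% = growth equal to vehicle treated cultures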; conditions: S. cerevisiae cln2 rad14 strain, at 50.0 µM, hits give high values
Procedure, shortened: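 Each compound was tested on cln2 rad14 yeast. Inhibition of growth was calculated against vehicle-exposed controls.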

[5] = NCI Yeast Anticancer Drug Screen. Data for the bub3 strain (AID 167); conditions: S. cerevisiae bub3 mutant strain, at 50.0 µM, hits give high values
Procedure, shortened: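 Inhibition values come from growth of compound-treated mutant yeast normalised to vehicle-treated controls.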

[6] = NCI Yeast Anticancer Drug Screen. Data for the mlh1 rad18 strain (AID 175); conditions: S. cerevisiae mlh1 rad18 strain growth inhibition; at 50.0 µM; hits give high values
Procedure, shortened: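 Vehicle-treated cultures served as the reference for growth inhibition in a yeast strain carrying DNA damage repair alterations exposed to each compound.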

Measured: growth inhibition

O=C(Nc1cccc2c1[nH]c1c(-c3ccccc3)nccc12)c1ccccc1[N+](=O)[O-]
inactive: [1] 58.1% | [2] 45.1% | [3] 49.2% | [4] 23.2% | [5] 42.6% | [6] 51.5%

CC(Oc1ccccc1-c1ccccc1)C(=O)O (stereo not given)
inactive: [1] 6.95% | [2] -22.2% | [3] -5.9% | [4] 5.45% | [5] -1.9% | [6] 15.1%

CN(C)S(=O)(=O)c1ccc(NC(=O)OC2CCCC2)cc1
inactive: [1] 12.9% | [2] 3.7% | [3] 6.8% | [4] 33.2% | [5] 24.6% | [6] 0.35%

Cc1nc(-n2nc(-c3ccccc3)cc2-c2ccccc2)sc1C(=O)/C=C/c1ccccc1
inactive: [1] 6.95% | [2] 18.9% | [3] 14.7% | [4] 9.1% | [5] 29.6% | [6] 12.9%

CCCCCCCCCCCn1cnc2c(=S)nc[nH]c21
inactive: [1] 0.25% | [2] 5.3% | [3] -17.1% | [4] 20.7% | [5] -21.2% | [6] -21.2%

O=C1N2Cc3c4ccc5c3CN3C(=O)N6Cc7c(ccc(c7CN1C6(c1ccccc1)C23c1ccccc1)OCCOCCOc1cc(Br)c(Br)cc1OCCOCCO4)OCCOCCOc1cc(Br)c(Br)cc1OCCOCCO5 (stereo not given)
inactive: [1] -4.95% | [2] 8.95% | [3] -3.45% | [4] 18.1% | [5] -1.8% | [6] -16.4%

O=c1oc2ccc3ccccc3c2cc1-c1c[nH]c2ccccc12
inactive: [1] 10.7% | [2] 10% | [3] 15.2% | [4] 11.6% | [5] 6.05% | [6] 7.05%

CCOC(=O)CC(c1ccccc1)C(C#N)(c1ccccc1)N(C)C (stereo not given)
inactive: [1] 27.9% | [2] 19.5% | [3] 40.8% | [4] 18% | [5] 30.4% | [6] 33.5%

NC(=O)C(C(N)=O)c1ccnc2ccccc12
inactive: [1] 8.6% | [2] -2.65% | [3] -16% | [4] -16.8% | [5] -2.1% | [6] 10.9%

CCOC(=O)c1c(C)[nH]c(-c2csc(N)n2)c1C
inactive: [1] -5.3% | [2] -1.65% | [3] 21.4% | [4] -55.7% | [5] -9.35% | [6] -14.8%

CCCC(NC(=O)OCc1ccccc1)C(=O)NC(Cc1ccccc1)C(N)=O (stereo not given) (Cbz-[Nva]-Phe-NH2; configuration not given here)
inactive: [1] -6% | [2] -0.9% | [3] -3.45% | [4] -34.2% | [5] -5.5% | [6] 0.45%

COc1ccc(CN2CCCN(Cc3ccc(OC)cc3)C2c2ccc([N+](=O)[O-])cc2)cc1
inactive: [1] -0.3% | [2] 14.8% | [3] 12.8% | [4] -18.7% | [5] 32.9% | [6] -16.6%

COc1cc(C(=O)N=Nc2c(O)[nH]c3ccc(Br)cc23)cc(OC)c1OC
inactive: [1] 3.55% | [2] -16.6% | [3] -7.1% | [4] -1.9% | [5] 2% | [6] -3.1%

COC(=O)N/N=C(/Cc1occc(=O)c1O)C(=O)Nc1ccc([N+](=O)[O-])cc1[N+](=O)[O-]
inactive: [1] -11.1% | [2] -12.9% | [3] -26.4% | [4] 3.3% | [5] 5.25% | [6] 8.1%

Cc1ccc(Cc2cc(=O)[nH]c(=S)[nH]2)cc1
inactive: [1] -1.05% | [2] 4.05% | [3] -6.15% | [4] -26.9% | [5] -11.6% | [6] -3.35%

CC(C)NC(=O)CCSCCC(=O)NC(C)C
inactive: [1] 3.6% | [2] -10.7% | [3] -3.75% | [4] -6.8% | [5] -17.9% | [6] 10.1%

COc1ccc([N+](=O)[O-])c2c(C)cc(=O)[nH]c12
inactive: [1] 32.1% | [2] 19.4% | [3] 21.9% | [4] -9.5% | [5] -23.6% | [6] 35.7%

N#Cc1ccccc1CC(O)(c1ccccc1)c1ccccc1
inactive: [1] 36.5% | [2] -5.85% | [3] -7.75% | [4] 13.7% | [5] -10.2% | [6] 9.8%

Cc1cn(C2OC(CO)C(O)C(O)C2O)c(=O)[nH]c1=O (stereo not given)
inactive: [1] -1.4% | [2] 5.65% | [3] -5.45% | [4] -3.2% | [5] 15.2% | [6] 0.9%

CCCCCCCCCCCCCCCCCC[N+](CCCC)(CCCC)CCCCCCCCCCCCCCCCCC (tested in a mixture with another compound)
inactive: [1] 3.45% | [2] 7.25% | [3] 1.7% | [4] -10% | [5] 1.5% | [6] 4.3%
